# Several values for one entry are separate records, joined by “and”; a condition that tells them apart may be missing. Equal entries are not always repeated. Inconclusive results are not listed. Unmarked numbers belong to inactive results. Activity calls are given as the source filed them. Calls come from the whole dose curve; as a rule, active = well fitted cell-killing curve with a large enough effect; inconclusive = small, poorly fitted or top-dose-only effect; inactive = flat fitted curve, though single readings scatter.
# How the values were obtained:
# [1] = Cellular viability qHTS for adrenocortical cancer (ACC) cell line SW-13 (AID 1963989); conditions: SW-13 ACC cells viability, CellTiter-Glo, 48 h; activity (max response): hits give low values; note: nearly all actives have a fitted effect of over 65% in size;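 for activity (max response): cells grown in serum-free medium with ITS supplement; % is set by controls: 0 for no effect and ±100 for the full control effect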
# In short: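 SW-13 cells in ITS-supplemented serum-free DMEM were plated overnight, then exposed for 48 h at 37C to compound titrations (up to 46 uM final). Viability was read by CellTiter-Glo luminescence; four-parameter logistic fits gave IC50 and efficacy.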
# [2] = Cellular viability qHTS for adrenocortical cancer (ACC) cell line NCI-H295R (AID 1963990); note: nearly all actives have a fitted effect of over 60% in size;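 for activity change, negative = viability loss: 0% = DMSO only wells and -100% = full killing with cytotoxic reference compound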
# In short: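 Luminescent ATP read-out (CellTiter-Glo, 20 min RT) after 48 h drug exposure of NCI-H295R cells; a titration up to 46 uM final. Data normalized to doxorubicin (100% inhibition) and DMSO (0%); 4-parameter fit gives IC50, max response.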
# Potency is the fitted concentration of half-maximal effect.
Compound,activity (max response) [1],Potency [2],"activity change, negative = viability loss [2]",Potency [1]
CCCC(=O)OC[C@@H](OC(=O)CCC)[C@@H](OC(=O)CCC)[C@H](Cn1c2nc(=O)[nH]c(=O)c-2nc2cc(C)c(C)cc21)OC(=O)CCC,-8.77%,inactive,–,–
COc1ccc(Cl)cc1-c1cc(=O)[nH]c(=S)n1CC(N)=O,-3.52%,inactive,–,–
O=C(Nc1cnn2ccc(N3CCC[C@@H]3c3cc(F)ccc3F)nc12)N1CC[C@H](O)C1,-2.6%,inactive,–,–
Cc1ccc(/C(=C\CN2CCCC2)c2ccccn2)cc1,2.73%,inactive,–,–
C[C@@]12CCC[C@H]1[C@@H]1CC[C@H]3C[C@@H](O)CC[C@]3(C)[C@H]1CC2,-0.85%,inactive,–,–
Nc1nc(OCc2cc(Br)cs2)c2[nH]cnc2n1,-10.5%,inactive,–,–
O=C(O)c1ccccc1-c1ccc(/C=c2\sc3nc4cc(Br)cnc4n3c2=O)o1,-2.9%,inactive,–,–
CC1CC(OC(=O)C(O)c2ccccc2)CC(C)(C)N1C (stereo not given),2.77%,inactive,–,–
O=C(CS)Nc1ccccc1,-14.1%,inactive,–,–
Cc1noc(C)c1-c1ccc(-c2cc(C(N)=O)c(NC(N)=O)s2)c(O[C@H]2CCNC2)c1,-22.5%,inactive,–,–
CC(C)(c1ccc(OCC(O)CO)cc1)c1ccc(OCC(O)CCl)cc1 (stereo not given),-21.2%,inactive,–,–
NC(N)=NCCN1CCCCCCC1,5.33%,–,7.14% [at 0.587 µM],–
O=C(O)CCCCN(CCc1ccccc1OCc1ccc(CCc2ccccc2)cc1)Cc1ccc(C(=O)O)cc1,9.06%,inactive,–,–
Cc1ccc(-c2ccc(C)cn2)nc1,-26.3%,inactive,–,–
CCc1oc2ccccc2c1C(=O)c1cc(I)c(O)c(I)c1,–,6.51 µM (active),–,5.8 µM (active)
C=CC[N+]1([C@H]2C[C@H]3[C@@H]4CC[C@H]5C[C@H](OC(C)=O)[C@@H](N6CCCCC6)C[C@]5(C)[C@H]4CC[C@]3(C)[C@H]2OC(=O)CC)CCCCC1,-4.47%,inactive,–,–
C[C@@H]1CCN(C(=O)CC#N)C[C@@H]1N(C)c1ncnc2[nH]ccc12,-8.3%,inactive,–,–
O=C(Nc1cccnc1)c1cc(-c2ccnc(F)c2)ccc1OCc1ccccc1,13.4%,inactive,–,–

Compound,activity (max response) [1],Potency [2],"activity change, negative = viability loss [2]",Potency [1]
Cc1c(N)c(=O)n(-c2ccccc2)n1C,-4.39%,inactive,–,–
Cc1cc(Nc2cc(N)ncn2)c(=O)n2c1C(=O)NC21CCCCC1,0.221%,inactive,–,–
CN1CCN(C2=Nc3ccccc3Sc3ccc(Cl)cc32)CC1,-24.6%,inactive,–,–
O=C1Cc2cc(C(=O)NC3C[C@H]4CC[C@@H](C3)N4S(=O)(=O)CC3CCN(CCCC(F)(F)F)CC3)c(Cl)cc2N1 (stereo not given in full),-5.12%,inactive,–,–
OC(C#CCN1CCCC1)(c1ccccc1)c1ccccc1,-0.545%,inactive,–,–
CC(=O)c1cc2ccccc2s1,15.3%,inactive,–,–
CC(O)Cn1cnc2c1c(=O)n(C)c(=O)n2C (stereo not given),-7.87%,inactive,–,–
Cc1c(-c2c(-c3ccc(F)o3)sc3ncnc(O[C@@H](Cc4ccccc4OCc4ccnn4CC(F)(F)F)C(=O)O)c23)ccc(OCCN2CCN(C)CC2)c1Cl,–,1.58 µM (active),–,0.199 µM (active)
C#CC1(O)CC[C@H]2[C@@H]3CCC4=CCCC[C@@H]4[C@H]3CC[C@@]21C (stereo not given in full),6.47%,inactive,–,–
Oc1cccc(O)c1,6.94%,inactive,–,–
COc1ccc2[nH]c(S(=O)Cc3ncc(C)c(OC)c3C)nc2n1 (stereo not given),4.99% and -14.4%,inactive,–,–
CCN(CC)CCOc1ccccc1C(=O)CCc1ccccc1,-19.2%,inactive,–,–
CC(C)(C)C(=O)CN1C(=O)[C@H](NC(=O)Nc2cccc(C(=O)O)c2)CN(C2CCCCC2)c2ccccc21,11.5%,inactive,–,–
COc1ccnc2c1CCCCC2S(=O)c1nc2ccccc2[nH]1 (stereo not given),4.45%,inactive,–,–
O=c1[nH]nc2c3c(cccc13)NC(CN1Cc3ccccc3C1)=N2,-23.2%,inactive,–,–
C[C@H](CS)C(=O)N1CCC[C@H]1C(=O)O,-1.14%,inactive,–,–
Cc1cccc(-c2[nH]ncc2-c2ccc(F)c(-c3cnn(CCO)c3)c2)n1,-6.75%,inactive,–,–
